Test results reported in PubChem BioAssay (NCATS).
Records with an inconclusive call do not appear. Where a call stands in place of a potency, no number is given. Unmarked numbers belong to inactive results. Active and inactive are the calls of the source. Calls follow the shape of the dose curve; as a rule, active = well fitted inhibition curve with a large enough effect; inconclusive = small, poorly fitted or top-dose-only effect; inactive = flat fitted curve, though single readings scatter.

Legend:
[1] = qHTS profiling for inhibitors of Plasmodium falciparum proliferation (AID 504749); also: nearly all actives have a fitted effect of over 60% in size; conditions: P. falciparum in erythrocytes, SYBR Green DNA, 72 h
Method in brief: (§1)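 P. falciparum-infected erythrocytes (0.3% parasitemia, 2.5% hematocrit) incubated with compound 72 h at 37 C, 5% CO2. Parasite DNA detected by SYBR Green after lysis, overnight at room temperature; normalised to 0.29 uM artemisinin and DMSO.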

[2] = tested on: 3D7; assay: as above; conditions: P. falciparum in erythrocytes, SYBR Green DNA, 72 h; series mostly up to 28.7 µM
Method in brief: as §1

[3] = tested on: AA1029; assay: as above; conditions: P. falciparum in erythrocytes, SYBR Green DNA, 72 h; series mostly up to 28.7 µM
Method in brief: as §1

[4] = tested on: AS120; assay: as above; conditions: P. falciparum in erythrocytes, SYBR Green DNA, 72 h; series mostly up to 28.7 µM
Method in brief: as §1

[5] = tested on: ATS189; assay: as above; conditions: P. falciparum in erythrocytes, SYBR Green DNA, 72 h; series mostly up to 28.7 µM
Method in brief: as §1

[6] = tested on: ATS95; assay: as above; conditions: P. falciparum in erythrocytes, SYBR Green DNA, 72 h; series mostly up to 28.7 µM
Method in brief: as §1

[7] = tested on: 7G8; assay: as above; conditions: P. falciparum in erythrocytes, SYBR Green DNA, 72 h; series mostly up to 28.7 µM
Method in brief: as §1

[8] = at 28.7 µM (top of the series), parasite line A
[9] = at 28.7 µM (top of the series), parasite line B
[10] = at 12.8 µM (top of the series), parasite line A
[11] = at 12.8 µM (top of the series), parasite line B
Potency is read from the fitted curve at half-maximal effect.

Structure (SMILES) | activity, negative = inhibition [1, 8] [%] | activity, negative = inhibition [1, 9] [%] | Potency [2] | Potency [3] | Potency [4] | Potency [5] | Potency [6] | Potency [7] | activity, negative = inhibition [1, 10] [%] | activity, negative = inhibition [1, 11] [%]
Nc1ccc(S(=O)(=O)c2ccc(N)cc2)cc1 | 2.8 | 7.07 | inactive | inactive | inactive | inactive | inactive | – | – | –
Nc1c2c(nc3c1CCC3)CCCC2 | – | – | – | – | – | – | – | 11.2 µM (active) | – | –
CC(=O)N(CC(O)CO)c1c(I)c(C(=O)NCC(O)CO)c(I)c(C(=O)NCC(O)CO)c1I (stereo not drawn) | 7.48 | 5.34 | inactive | inactive | inactive | – | inactive | 11.2 µM (active) | – | –
Cc1c(I)c(=O)n(-c2ccccc2)n1C | 2.47 | – | inactive | inactive | inactive | inactive | inactive | inactive | – | –
CCCCCCCC(=O)OCC(COC(=O)CCCCCCC)OC(=O)CCCCCCC | 4.54 | – | inactive | inactive | inactive | inactive | inactive | inactive | – | –
Cc1cc(OI)c(C(C)C)cc1-c1cc(C(C)C)c(OI)cc1C | – | – | – | – | – | – | – | 7.94 µM (active) | – | –
C[C@H]1COc2c(C3(N)CC3)c(F)cc3c(=O)c(C(=O)O)cn1c23 | -1.84 | -23.2 | – | inactive | inactive | inactive | inactive | inactive | – | –
O=C1c2ccccc2C(=O)C1c1ccc(Br)cc1 | – | – | 11.2 µM (active) | – | inactive | inactive | – | 11.2 µM (active) | – | –
O=C1CC[C@@H](C(=O)O)N1 | 0.206 | 18.2 | inactive | inactive | inactive | inactive | inactive | – | – | –
Cc1cc(C)c(NC(=O)CN(CC(=O)O)CC(=O)O)c(C)c1Br | – | – | inactive | – | – | – | – | inactive | – | –
Cc1[nH]c(C)c(Cl)c(=O)c1Cl | – | – | – | inactive | inactive | inactive | inactive | 11.2 µM (active) | – | –
O=C1c2ccccc2S(=O)(=O)N1CCCCN1CCN(c2ncccn2)CC1 | -16.2 | 25.9 | inactive | inactive | inactive | inactive | inactive | – | – | –
O=C(c1ccccc1)C(O)c1ccccc1 (stereo not drawn) | – | -14.9 | inactive | inactive | inactive | inactive | inactive | inactive | – | –
CC(=O)OC[C@H]1O[C@@](COC(C)=O)(O[C@H]2O[C@H](COC(C)=O)[C@@H](OC(C)=O)[C@H](OC(C)=O)[C@H]2OC(C)=O)[C@@H](OC(C)=O)[C@@H]1OC(C)=O | – | 21.3 | inactive | inactive | – | – | – | inactive | – | –
CN(C/C=C/C#CC(C)(C)C)Cc1cccc2ccccc12 | -1.32 | -6.19 | inactive | inactive | inactive | inactive | inactive | – | – | –
NCc1ccc(S(N)(=O)=O)cc1 | – | – | inactive | inactive | inactive | – | inactive | – | 6.73 | 11
CCN(CC)CCOC(=O)C(c1ccccc1)c1ccccc1 | -8.73 | -12.1 | inactive | inactive | inactive | inactive | inactive | – | – | –
O=C1C(c2[nH]c3ccccc3c2O)=Nc2ccccc21 | – | – | – | inactive | – | – | inactive | – | – | –
O=C1c2cccc(O)c2C(=O)c2c(O)cccc21 | -0.153 | 3.79 | inactive | inactive | inactive | inactive | inactive | – | – | –
Cc1c(NC(=O)c2cccnc2)c(=O)n(-c2ccccc2)n1C | – | – | inactive | inactive | inactive | inactive | inactive | – | 17.3 | 5.39
CC(=O)Oc1cccc(O)c1 | 4.48 | 12.6 | inactive | inactive | inactive | inactive | inactive | – | – | –
CC(=O)SC[C@@H](Cc1ccccc1)C(=O)NCC(=O)OCc1ccccc1 | – | – | inactive | inactive | inactive | inactive | inactive | – | -4.01 | -5.82
Nc1ncnc(Nc2ccccc2)n1 | -28.4 | – | inactive | inactive | inactive | inactive | inactive | inactive | – | –
NC(=O)CCCCC1CCSS1 (stereo not drawn) | -3.84 | -4.11 | inactive | inactive | – | – | inactive | – | – | –
Cc1cc(-n2nc3ccc(Cl)cc3n2)c(O)c(C(C)(C)C)c1 | – | – | inactive | – | – | – | – | inactive | – | –
CCCCCC(C)N (stereo not drawn) | – | -25.4 | – | – | – | – | inactive | 10 µM (active) | – | –
CC(=O)NS(=O)(=O)c1ccc(N)cc1 | 6.18 | 10.5 | inactive | inactive | inactive | inactive | inactive | inactive | – | –
